B1: unnamed (peptide)
chain: VQKRKLPLPGSIASA

Biological target: AgAbp1
Assay: SPOT peptide array binding signal intensity (averaged, normalized) (arbitrary units (background-subtracted, floor 0; scale differs between SH3 domains)); higher = stronger binding of the SH3 domain to the peptide
Description: (§1)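 GST-tagged SH3 domains from S. cerevisiae (Sc), A. gossypii (Ag), C. albicans (Ca) and S. pombe (Sp) were incubated at 10 ug/ml overnight at 4 C on cellulose SPOT membranes carrying 292 synthetic 15-mer peptides mined from the S. cerevisiae proteome (cysteines replaced by serines). Binding was detected with anti-GST antibody, HRP secondary and chemiluminescence, quantified with Genespotter, and reported as normalized spot intensities averaged over biological replicates.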

| Binder | SPOT peptide array binding signal intensity |
| --- | --- |
| B1 | 40 |

Biological target: AgBbc1
Assay: as above
Description: as §1

| Binder | SPOT peptide array binding signal intensity |
| --- | --- |
| B1 | 39.2 |

Biological target: AgBem1-D1
Assay: as above
Description: as §1

| Binder | SPOT peptide array binding signal intensity |
| --- | --- |
| B1 | 7.25 |

Biological target: AgBzz1-D1
Assay: as above
Description: as §1

| Binder | SPOT peptide array binding signal intensity |
| --- | --- |
| B1 | 47.8 |

Biological target: AgBzz1-D2
Assay: as above
Description: as §1

| Binder | SPOT peptide array binding signal intensity |
| --- | --- |
| B1 | 90.2 |

Biological target: AgCyk3
Assay: as above
Description: as §1

| Binder | SPOT peptide array binding signal intensity |
| --- | --- |
| B1 | 0.5 |

Biological target: AgFus1
Assay: as above
Description: as §1

| Binder | SPOT peptide array binding signal intensity |
| --- | --- |
| B1 | ≤ 0 |

Biological target: AgHof1
Assay: as above
Description: as §1

| Binder | SPOT peptide array binding signal intensity |
| --- | --- |
| B1 | 24.6 |

Biological target: AgHse1
Assay: as above
Description: as §1

| Binder | SPOT peptide array binding signal intensity |
| --- | --- |
| B1 | 58.5 |

Biological target: AgLsb1
Assay: as above
Description: as §1

| Binder | SPOT peptide array binding signal intensity |
| --- | --- |
| B1 | ≤ 0 |

Biological target: AgLsb4
Assay: as above
Description: as §1

| Binder | SPOT peptide array binding signal intensity |
| --- | --- |
| B1 | ≤ 0 |

Biological target: AgMyo5
Assay: as above
Description: as §1

| Binder | SPOT peptide array binding signal intensity |
| --- | --- |
| B1 | 6.25 |

Biological target: AgNbp2
Assay: as above
Description: as §1

| Binder | SPOT peptide array binding signal intensity |
| --- | --- |
| B1 | ≤ 0 |

Biological target: AgRvs167
Assay: as above
Description: as §1

| Binder | SPOT peptide array binding signal intensity |
| --- | --- |
| B1 | 0.75 |

Biological target: AgSho1
Assay: as above
Description: as §1

| Binder | SPOT peptide array binding signal intensity |
| --- | --- |
| B1 | 1.5 |

Biological target: AgSla1-D1-D2
Assay: as above
Description: as §1

| Binder | SPOT peptide array binding signal intensity |
| --- | --- |
| B1 | 6.5 |

Biological target: AgSla1-D3
Assay: as above
Description: as §1

| Binder | SPOT peptide array binding signal intensity |
| --- | --- |
| B1 | ≤ 0 |

Biological target: CaAbp1-D1
Assay: as above
Description: as §1

| Binder | SPOT peptide array binding signal intensity |
| --- | --- |
| B1 | 419 |

Biological target: CaAbp1-D2
Assay: as above
Description: as §1

| Binder | SPOT peptide array binding signal intensity |
| --- | --- |
| B1 | 782 |

Biological target: CaBbc1
Assay: as above
Description: as §1

| Binder | SPOT peptide array binding signal intensity |
| --- | --- |
| B1 | 442 |

Biological target: CaBem1-D1
Assay: as above
Description: as §1

| Binder | SPOT peptide array binding signal intensity |
| --- | --- |
| B1 | 13 |

Biological target: CaBzz1-D1
Assay: as above
Description: as §1

| Binder | SPOT peptide array binding signal intensity |
| --- | --- |
| B1 | 94 |

Biological target: CaBzz1-D2
Assay: as above
Description: as §1

| Binder | SPOT peptide array binding signal intensity |
| --- | --- |
| B1 | 44.6 |

Biological target: CaCyk3
Assay: as above
Description: as §1

| Binder | SPOT peptide array binding signal intensity |
| --- | --- |
| B1 | ≤ 0 |

Biological target: CaFus1
Assay: as above
Description: as §1

| Binder | SPOT peptide array binding signal intensity |
| --- | --- |
| B1 | ≤ 0 |

Biological target: CaHof1
Assay: as above
Description: as §1

| Binder | SPOT peptide array binding signal intensity |
| --- | --- |
| B1 | ≤ 0 |

Biological target: CaHse1
Assay: as above
Description: as §1

| Binder | SPOT peptide array binding signal intensity |
| --- | --- |
| B1 | ≤ 0 |

Biological target: CaLsb1
Assay: as above
Description: as §1

| Binder | SPOT peptide array binding signal intensity |
| --- | --- |
| B1 | ≤ 0 |

Biological target: CaLsb4
Assay: as above
Description: as §1

| Binder | SPOT peptide array binding signal intensity |
| --- | --- |
| B1 | ≤ 0 |

Biological target: CaMyo5
Assay: as above
Description: as §1

| Binder | SPOT peptide array binding signal intensity |
| --- | --- |
| B1 | 0.5 |

Biological target: CaNbp2
Assay: as above
Description: as §1

| Binder | SPOT peptide array binding signal intensity |
| --- | --- |
| B1 | 70 |

Biological target: CaRvs167
Assay: as above
Description: as §1

| Binder | SPOT peptide array binding signal intensity |
| --- | --- |
| B1 | 2.17 |

Biological target: CaRvs167-3
Assay: as above
Description: as §1

| Binder | SPOT peptide array binding signal intensity |
| --- | --- |
| B1 | 4.62 |

Biological target: CaSho1
Assay: as above
Description: as §1

| Binder | SPOT peptide array binding signal intensity |
| --- | --- |
| B1 | ≤ 0 |

Biological target: CaSla1-D1-D2
Assay: as above
Description: as §1

| Binder | SPOT peptide array binding signal intensity |
| --- | --- |
| B1 | 118 |

Biological target: CaSla1-D3
Assay: as above
Description: as §1

| Binder | SPOT peptide array binding signal intensity |
| --- | --- |
| B1 | ≤ 0 |

Biological target: ScAbp1
Assay: as above
Description: as §1

| Binder | SPOT peptide array binding signal intensity |
| --- | --- |
| B1 | 100 |

Biological target: ScBbc1
Assay: as above
Description: as §1

| Binder | SPOT peptide array binding signal intensity |
| --- | --- |
| B1 | 30.1 |

Biological target: ScBem1-D1
Assay: as above
Description: as §1

| Binder | SPOT peptide array binding signal intensity |
| --- | --- |
| B1 | 16.5 |

Biological target: ScBzz1-D1
Assay: as above
Description: as §1

| Binder | SPOT peptide array binding signal intensity |
| --- | --- |
| B1 | 21.2 |

Biological target: ScBzz1-D2
Assay: as above
Description: as §1

| Binder | SPOT peptide array binding signal intensity |
| --- | --- |
| B1 | 10 |

Biological target: ScCyk3
Assay: as above
Description: as §1

| Binder | SPOT peptide array binding signal intensity |
| --- | --- |
| B1 | ≤ 0 |

Biological target: ScFus1
Assay: as above
Description: as §1

| Binder | SPOT peptide array binding signal intensity |
| --- | --- |
| B1 | ≤ 0 |

Biological target: ScHof1
Assay: as above
Description: as §1

| Binder | SPOT peptide array binding signal intensity |
| --- | --- |
| B1 | 0.5 |

Biological target: ScHse1
Assay: as above
Description: as §1

| Binder | SPOT peptide array binding signal intensity |
| --- | --- |
| B1 | 63 |

Biological target: ScLsb1
Assay: as above
Description: as §1

| Binder | SPOT peptide array binding signal intensity |
| --- | --- |
| B1 | ≤ 0 |

Biological target: ScLsb2
Assay: as above
Description: as §1

| Binder | SPOT peptide array binding signal intensity |
| --- | --- |
| B1 | ≤ 0 |

Biological target: ScLsb3
Assay: as above
Description: as §1

| Binder | SPOT peptide array binding signal intensity |
| --- | --- |
| B1 | 525 |

Biological target: ScLsb4
Assay: as above
Description: as §1

| Binder | SPOT peptide array binding signal intensity |
| --- | --- |
| B1 | 11.5 |

Biological target: ScMyo3
Assay: as above
Description: as §1

| Binder | SPOT peptide array binding signal intensity |
| --- | --- |
| B1 | ≤ 0 |

Biological target: ScMyo5
Assay: as above
Description: as §1

| Binder | SPOT peptide array binding signal intensity |
| --- | --- |
| B1 | 1.5 |

Biological target: ScNbp2
Assay: as above
Description: as §1

| Binder | SPOT peptide array binding signal intensity |
| --- | --- |
| B1 | ≤ 0 |

Biological target: ScPex13
Assay: as above
Description: as §1

| Binder | SPOT peptide array binding signal intensity |
| --- | --- |
| B1 | 1 |

Biological target: ScRvs167
Assay: as above
Description: as §1

| Binder | SPOT peptide array binding signal intensity |
| --- | --- |
| B1 | 340 |

Biological target: ScSho1
Assay: as above
Description: as §1

| Binder | SPOT peptide array binding signal intensity |
| --- | --- |
| B1 | 50 |

Biological target: ScSla1-D1-D2
Assay: as above
Description: as §1

| Binder | SPOT peptide array binding signal intensity |
| --- | --- |
| B1 | 180 |

Biological target: ScSla1-D3
Assay: as above
Description: as §1

| Binder | SPOT peptide array binding signal intensity |
| --- | --- |
| B1 | 32.5 |

Biological target: SpAbp1-D1
Assay: as above
Description: as §1

| Binder | SPOT peptide array binding signal intensity |
| --- | --- |
| B1 | 174 |

Biological target: SpBbc1
Assay: as above
Description: as §1

| Binder | SPOT peptide array binding signal intensity |
| --- | --- |
| B1 | 0.5 |

Biological target: SpBzz1-D1
Assay: as above
Description: as §1

| Binder | SPOT peptide array binding signal intensity |
| --- | --- |
| B1 | 232 |

Biological target: SpBzz1-D2
Assay: as above
Description: as §1

| Binder | SPOT peptide array binding signal intensity |
| --- | --- |
| B1 | ≤ 0 |

Biological target: SpCyk3
Assay: as above
Description: as §1

| Binder | SPOT peptide array binding signal intensity |
| --- | --- |
| B1 | 15 |

Biological target: SpHof1
Assay: as above
Description: as §1

| Binder | SPOT peptide array binding signal intensity |
| --- | --- |
| B1 | 197 |

Biological target: SpHof1-2
Assay: as above
Description: as §1

| Binder | SPOT peptide array binding signal intensity |
| --- | --- |
| B1 | 253 |

Biological target: SpHof1-3
Assay: as above
Description: as §1

| Binder | SPOT peptide array binding signal intensity |
| --- | --- |
| B1 | 397 |

Biological target: SpHse1
Assay: as above
Description: as §1

| Binder | SPOT peptide array binding signal intensity |
| --- | --- |
| B1 | 34.1 |

Biological target: SpLsb1
Assay: as above
Description: as §1

| Binder | SPOT peptide array binding signal intensity |
| --- | --- |
| B1 | 50.6 |

Biological target: SpLsb4
Assay: as above
Description: as §1

| Binder | SPOT peptide array binding signal intensity |
| --- | --- |
| B1 | 275 |

Biological target: SpMyo1
Assay: as above
Description: as §1

| Binder | SPOT peptide array binding signal intensity |
| --- | --- |
| B1 | ≤ 0 |

Biological target: SpNbp2
Assay: as above
Description: as §1

| Binder | SPOT peptide array binding signal intensity |
| --- | --- |
| B1 | 7 |

Biological target: SpPex13
Assay: as above
Description: as §1

| Binder | SPOT peptide array binding signal intensity |
| --- | --- |
| B1 | ≤ 0 |

Biological target: SpRvs167
Assay: as above
Description: as §1

| Binder | SPOT peptide array binding signal intensity |
| --- | --- |
| B1 | 55.4 |

Biological target: SpSla1-D1-D2
Assay: as above
Description: as §1

| Binder | SPOT peptide array binding signal intensity |
| --- | --- |
| B1 | 16.2 |

Biological target: SpSla1-D3
Assay: as above
Description: as §1

| Binder | SPOT peptide array binding signal intensity |
| --- | --- |
| B1 | ≤ 0 |
